Assay results reported in PubChem BioAssay AID602248 (The Scripps Research Institute Molecular Screening Center, 2012).
The campaign covered roughly 360,000 compounds. About 1,700 (0.47%) were called active. Cut-off read from the data, not from the text of the source: active = activation above about 15%; inactive = the rest. For the sample, actives were picked, then their nearest neighbours and some compounds at random.

Assay: counter-screen for M1 agonists: effect in parental CHO-K1 cells (AID 602248);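 note: untransfected CHO-K1 host cells lacking M1 receptor as counterscreen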
Settings: Fluo-8 calcium fluorescence, at 3 µM, active compounds read high, scaled to maximal ATP response, vehicle zero

Row | Structure (SMILES) | activation
1 | COc1ccc(C(=O)NC(=S)NNC(=O)CCc2ccccc2)cc1 | 21.1% (active)
2 | CS(=O)(=O)/C(C#N)=C/c1cccn1S(=O)(=O)c1ccc([N+](=O)[O-])cc1 | 0.19% (inactive)
3 | CCOC(=O)COc1ccc(Cl)cc1C1NC(=O)NC(C)=C1C(C)=O (stereo unspecified) | 0.08% (inactive)
4 | CC(=O)Nc1ccc(S(=O)(=O)Oc2ccc(/C=N/N=C3/NC(=O)C(CC(=O)O)S3)cc2)cc1 (stereo unspecified) | 0.03% (inactive)
5 | CC(=O)N1CCCc2cc(S(=O)(=O)N3CCCC(C(=O)N4CCN(c5cccc(Cl)c5)CC4)C3)ccc21 (stereo unspecified) | 19.9% (active)
6 | O=S1(=O)CC(N2CCN(Cc3ccccc3F)CC2)CN1Cc1cn(Cc2ccccc2)nn1 (stereo unspecified) | 0.46% (inactive)
7 | Cc1c(C(=O)NCc2ccc(C#N)cc2)sc(=O)n1Cc1ccc(C(=O)N(C)C)cc1 | -0.19% (inactive)
8 | CCOC(=O)[C@H]1[C@H]2COc3ccc(Cl)cc3[C@@H]2N2C(=O)c3cc(C)ccc3NC(=O)[C@@]12C | -0.51% (inactive)
9 | O=C(Cc1ccc(Cl)cc1)NC(=S)Nc1ccccc1O | 29.2% (active)
10 | COc1ccc2c(CN3CCN(S(=O)(=O)c4cccs4)CC3)cc(=O)oc2c1 | 16.1% (active)
11 | CCCc1c(C(=O)N/N=C(\C)CCc2ccc(OC)cc2)nnn1-c1nonc1N | 0.32% (inactive)
12 | CC1CCCCC12NC(=O)N(CC(=O)OCc1c(F)cccc1Cl)C2=O (stereo unspecified) | 21.8% (active)
13 | Cc1c(Cl)c([N+](=O)[O-])nn1Cc1ccc(C(=O)N/N=C\c2cc(Cl)ccc2O)o1 | 19.9% (active)
14 | Cc1ccc(-c2nn(-c3ccccc3)cc2C(=O)NCCCN2CCCC2=O)cc1 | 0.65% (inactive)
15 | CC(C)(C)NC(=O)CN1CCC(NC(=O)C23CC4CC(CC(C4)C2)C3)CC1 | 0.73% (inactive)
16 | O=C(/C=C/c1ccc(F)cc1)NC(=S)NNC(=O)c1cccnc1 | 1.3% (inactive)
17 | COc1ccccc1S(=O)(=O)c1c(C)cc(C)[nH]c1=O | 0.65% (inactive)
18 | CC(C)(C)C1CCC(=O)N2CCC[C@]2(c2ccccc2)C1 (stereo partly specified) | -0.26% (inactive)
19 | CCc1nnc(NC(=O)CSc2nnnn2-c2cccc(C(C)=O)c2)s1 | -0.49% (inactive)
20 | Cc1nc2cc(C(F)(F)F)ccc2n1CCNc1nc(-c2cc(Cl)c(N)c(Cl)c2)cs1 | -0.4% (inactive)
21 | CCn1c(CNC(=O)c2cc(OC)c(OC)c(OC)c2)cc2cc(C)ccc21 | 20.6% (active)
22 | O=S(=O)(Nc1ccccc1)c1ccc(NS(=O)(=O)c2cccs2)cc1 | 1.02% (inactive)
23 | COc1ccc(CNC(=O)COC(=O)c2ccc(C)c(S(=O)(=O)N3CCOCC3)c2)cc1OC | 3.58% (inactive)
24 | COc1cccc(-c2ccc(C#N)c(SCC(=O)NCCc3ccc(Cl)cc3)n2)c1 | -0.1% (inactive)

Row | Structure (SMILES) | activation
25 | Cc1nc(N)c(Br)c(C)c1Br | -0.78% (inactive)
26 | CCSc1nc2sc3c(c2c(=O)[nH]1)CC(C)(C)OC3 | 0.45% (inactive)
27 | COc1ccc(Cl)cc1S(=O)(=O)N1CCC(O)(c2ccc(Cl)cc2)CC1 | 0.66% (inactive)
28 | Cc1cc2oc(=O)cc(CN3CCN(S(=O)(=O)c4cccs4)CC3)c2cc1C(C)C | 1.53% (inactive)
29 | Cc1nn(CCOc2ccccc2)c(=O)n1-c1ccccc1F | 0.58% (inactive)
30 | Cc1ccc(-c2cccc([C@H]3[C@@H]4C=CC[C@@H](C)[C@@H]4C(=O)N3Cc3ccccc3)c2)cc1 | 0.28% (inactive)
31 | CSc1ncccc1C(=O)Nc1nc2ccc(F)cc2s1 | 3.35% (inactive)
32 | CN(C)CCCCCN(C)Cc1cc2ccccc2o1 | 0% (inactive)
33 | Cc1cccc(C(=O)N2CCc3c([nH]c4ccccc34)C2CC(C)C)n1 (stereo unspecified) | 16.4% (active)
34 | O=C(CCc1ccccc1)Nc1nn[nH]n1 | 1.57% (inactive)
35 | CC(NC(=S)Nc1ccc(OC(F)F)cc1)c1ccc(F)cc1 (stereo unspecified) | 18.2% (active)
36 | O=C(/C=C(O)/C=C/c1ccc(O)cc1)/C=C/c1ccc(O)cc1 | 46.7% (active)
37 | CCC(CC)C(=O)Nc1c2c(nn1-c1ccc(C)cc1)CS(=O)(=O)C2 | -0.47% (inactive)
38 | O=C(NCc1cccs1)C(=O)NCC1OCCCN1S(=O)(=O)c1ccc(F)cc1 (stereo unspecified) | -0.04% (inactive)
39 | COc1ccc(C(C)NC(=O)C23CC4CC(CC(C4)C2)C3)cc1 (stereo unspecified) | -0.13% (inactive)
40 | COc1ccc(C(=O)OCC(=O)Nc2cccc(C(C)=O)c2)cc1OC | 2.14% (inactive)
41 | O=C(CCN1C(=O)c2ccccc2C1=O)NCCCn1ccnc1 | 0.76% (inactive)
42 | CCNC(=O)C1(C)CCN(C(=O)c2ccccc2)C1 (stereo unspecified) | -0.33% (inactive)
43 | Nc1ccc2nc3c(=O)[nH]c(=S)[nH]c3nc2c1 | 21.2% (active)
44 | COc1cccc(CNn2cn[nH]c2=S)c1OCc1ccccc1 | 1.05% (inactive)
45 | CCCc1ccc(C(=O)COC(=O)CN2C(=O)NC3(CCCCC3C)C2=O)cc1 (stereo unspecified) | 5.23% (inactive)
46 | NS(=O)(=O)c1ccc(NC(=O)COC(=O)CCc2c[nH]c3ccccc23)cc1 | 2.12% (inactive)
47 | Cc1c(NS(=O)(=O)c2cc(C(=O)NCCc3ccc(F)cc3)cc(Cl)c2Cl)c(=O)n(-c2ccccc2)n1C | -0.45% (inactive)
48 | COc1ccccc1N1CCN(c2ncnc3sc(C)c(-c4ccccc4)c23)CC1 | 0.5% (inactive)

Row | Structure (SMILES) | activation
49 | O=C(Nc1cc(S(=O)(=O)N2CCCCC2)ccc1Cl)C1COc2ccccc2O1 (stereo unspecified) | 3.15% (inactive)
50 | N#CC1(Nc2ccc3c4c(cccc24)CC3)CCCCC1 | 41% (active)
51 | COCc1cc(C)nc2sc3c(=O)n(-c4cccc5ccccc45)nnc3c12 | 0.44% (inactive)
52 | CC/C(=N\NC(=S)NC(C)C)c1ccc(OC(F)F)cc1 | 0.04% (inactive)
53 | COc1ccc(-c2c(-c3ccc(OC)cc3O)nc(C)nc2C(F)(F)F)cc1 | -0.31% (inactive)
54 | COc1ccc(OC)c(NC(=O)C2CCCN2S(=O)(=O)c2cccc3nsnc23)c1 (stereo unspecified) | 0.61% (inactive)
55 | C=CCSc1nsc(NC(=O)Nc2cccc(C(C)=O)c2)n1 | 15.8% (active)
56 | CC(=O)N1CCN(c2ccc(NCc3ccc(C(C)C)cc3)cc2)CC1 | -0.13% (inactive)
57 | CCN(Cc1nc2ccccc2c(=O)[nH]1)Cc1cc(=O)oc2cc(C)c(C)cc12 | 2.83% (inactive)
58 | C[C@@H](O)c1nc2ccccc2n1N | 6.47% (inactive)
59 | COc1ccc(CC(=O)NC(C)c2ccc(Cl)c(Cl)c2)cc1S(=O)(=O)N1CCOCC1 (stereo unspecified) | 2.98% (inactive)
60 | O=C(O)c1cc2c(cc1NC(=O)c1c(F)cccc1Cl)OCCCO2 | 0.67% (inactive)
61 | COC(=O)c1c(C)c(C)nc(N)c1C#N | 0.12% (inactive)
62 | O=C(Nc1nnc(C2CC2)s1)c1ccccn1 | 0.38% (inactive)
63 | C=C(C)CSc1nnc(-c2ccc(C)cc2)n1N | 0.17% (inactive)
64 | O=C(Nc1ccccc1)c1ccc2nsnc2c1 | -0.09% (inactive)
65 | CC(=O)OC1CCC2(C)C(=CCC3C4CC(=O)N(O)C(=O)C4(C)CCC32)C1 (stereo unspecified) | 0.34% (inactive)
66 | CCOc1ccc(NS(=O)(=O)c2ccc(C(=O)NC3CCN(Cc4ccccc4)CC3)cc2)cc1 | 15.3% (active)
67 | Cc1onc(-c2ccccc2)c1C(=O)NNC(=S)NC(=O)c1ccc(F)cc1 | 28.7% (active)
68 | O=C(CNCc1ccc(Cl)cc1)Nc1cccc(C(=O)O)c1 | 18.2% (active)
69 | CCc1cc2c(N3CCN(c4nnc(CC)s4)CC3)ncnc2s1 | 3.43% (inactive)
70 | CC(NC(=O)c1cccc2ccccc12)c1ccc2c(c1)CCCC2 (stereo unspecified) | -0.03% (inactive)
71 | NC(=O)c1ccc(NC(=O)COC(=O)c2c3c(nc4ccccc24)/C(=C\c2ccc4c(c2)OCO4)CCC3)cc1 | 28.9% (active)
72 | NC(=O)c1ccsc1NC(=O)COC(=O)COc1ccc(C=O)cc1 | 16.2% (active)

Row | Structure (SMILES) | activation
73 | Cc1ccc(NC(=O)COC(=O)CN2CCCCCC2=O)c(C)c1 | -0.27% (inactive)
74 | Cc1c(Cl)cccc1NC(=S)N(Cc1ccccc1)Cc1cccnc1 | 0.16% (inactive)
75 | CCC1(C)Cc2c(sc3nc(SC)[nH]c(=O)c23)CO1 (stereo unspecified) | 18.7% (active)
76 | Cc1cccc(C(=O)OCC(=O)Nc2sccc2C(N)=O)c1C | -0.07% (inactive)
77 | Cn1nnnc1SCC(=O)NNC(=O)c1ccc(Br)cc1 | -0.47% (inactive)
78 | CC(C)CNC(=S)NNC(=O)c1ccccc1OC(F)F | 0.18% (inactive)
79 | Cc1cc(=O)n2nc(N3CCCC(C(=O)NCc4ccc(Cl)cc4)C3)sc2n1 (stereo unspecified) | 0.13% (inactive)
80 | CCN1C(=NCC(C)C)N[C@@H](CCc2ccccc2)[C@H](C(=O)NCC(C)C)[C@H]1C | 0.45% (inactive)
81 | S=C1Nc2cc(Cl)ccc2Sc2ccccc21 | 1.17% (inactive)
82 | CC1CCC2(CC1)NC(=O)N(CC(=O)c1ccc3c(c1)OCO3)C2=O (stereo unspecified) | 1.72% (inactive)
83 | O=C(CN(CC1CCCO1)C(=O)CNS(=O)(=O)c1ccc(F)cc1)NCc1ccco1 (stereo unspecified) | 1.1% (inactive)
84 | O=C1CCC[C@@H]2CC(N3CCCCC3)C[C@@H]3CCN1[C@H]23 (stereo partly specified) | 0.27% (inactive)
85 | CC(C)N(Cc1ccccc1)C(=S)Nc1ccc(OC(F)F)cc1 | 3.54% (inactive)
86 | COc1cccc(C2c3[nH]c4ccccc4c3CCN2Cc2cccc(C)n2)c1 (stereo unspecified) | 1.31% (inactive)
87 | Cc1nn(C(C)C(=O)N2CCOCC2)c(=O)c2nn(-c3ccccc3)c(C)c12 (stereo unspecified) | 2.09% (inactive)
88 | CC1CCCCC12NC(=O)N(CC(=O)OCC(=O)NCc1ccc(F)cc1)C2=O (stereo unspecified) | 0.23% (inactive)
89 | Cc1ccc(S(=O)(=O)N(C)CC(=O)NCCc2c[nH]c3ccccc23)cc1 | 6.95% (inactive)
90 | CC(C)C(=O)Nc1ccc2c3c(cccc13)CC2 | -0.06% (inactive)
91 | CC/C(C)=N/Nc1nc2sc3c(c2c(=O)[nH]1)CC(C)(C)OC3 | 0.65% (inactive)
92 | CN1C(C)(C)CC(NC(=O)CCC(=O)NC2CC(C)(C)N(C)C(C)(C)C2)CC1(C)C | 0.35% (inactive)
93 | CCC(C(=O)Nc1ccc(C(C)C)cc1)c1ccccc1 (stereo unspecified) | 21.5% (active)
94 | Cc1cc(OCC(=O)Nc2c(C)n(C)n(-c3ccccc3)c2=O)ccc1[N+](=O)[O-] | 0.08% (inactive)
95 | COc1ccc(CCNC(=O)C(=O)NCC2CCNCC2)cc1OC | 1.91% (inactive)
96 | CCOC(=O)C1CCN(Cc2ccc(-c3ccccc3)cc2)CC1 | 2.64% (inactive)
